Source: PubChem BioAssay AID1159580 (chemical genetic matrix, 2015)
Values joined by “and” are separate entries in the source; they are usually repeats but may differ in a detail not shown here. Equal values may be shown once. Among all 5,500 compounds or so, about 2,000 (36%) were called active. Inconclusive results (about 18%) are left out. Cut-off read from the data, not from the text of the source: active = normalized growth mostly below about 0.91 (no sharp cut-off); inconclusive = no clear call, values can overlap the other calls; inactive = mostly above about 0.92. Some of the results follow.

Test: chemical genetic growth profiling, strain panel (AID 1159580);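 note: tested at 20 µM; growth read once vehicle control cultures reached saturation at 30 °C; 1 = growth at the plate median or of vehicle wells; lower values mean less growth of the strain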
Conditions: S. cerevisiae deletion strains, growth OD

Measured: normalized growth

Cc1nnc(NS(=O)(=O)c2ccc(N)cc2)s1
inactive: locus YAL021C, strain ccr4, hits give low values 0.982 | locus YAL026C, strain drs2, hits give low values 1.01 | locus YAL030W, strain snc1, hits give low values 0.986 | locus YBL061C, strain skt5, hits give low values 0.989 | locus YBR009C, strain hhf1, hits give low values 1.01 | locus YBR021W, strain FUR4, hits give low values 1.02 | locus YBR023C, strain chs3, hits give low values 1.02 | locus YBR171W, strain sec66, hits give low values 1 | locus YBR229C, strain ROT2, hits give low values 1 | locus YBR231C, strain swc5, hits give low values 0.99 | locus YBR279W, strain paf1, hits give low values 1 | locus YCL011C, strain gbp2, hits give low values 1.02 | locus YCL016C, strain dcc1, hits give low values 1 | locus YCL029C, strain bik1, hits give low values 0.992 | locus YCL061C, strain MRC1, hits give low values 1.01 | locus YCL069W, strain vba3, hits give low values 0.997 | locus YCR088W, strain abp1, hits give low values 1 | locus YDL005C, strain med2, hits give low values 1.02 | locus YDL035C, strain GPR1, hits give low values 1.02 | locus YDL040C, strain nat1, hits give low values 1.01 | locus YDL074C, strain BRE1, hits give low values 1.05 | locus YDL101C, strain DUN1, hits give low values 1 | locus YDL134C, strain PPH21, hits give low values 1.02 | locus YDL185W, strain tfp1, hits give low values 1 | locus YDL192W, strain arf1, hits give low values 1.01 | locus YDR001C, strain nth1, hits give low values 1.01 | locus YDR069C, strain doa4, hits give low values 0.992 | locus YDR101C, strain arx1, hits give low values 0.995 | locus YDR137W, strain rgp1, hits give low values 1.01 | locus YDR159W, strain sac3, hits give low values 0.979 | locus YDR162C, strain NBP2, hits give low values 1.03 | locus YDR195W, strain ref2 0.947 | locus YDR297W, strain sur2, hits give low values 1 | locus YDR318W, strain mcm21, hits give low values 1.02 | locus YDR334W, strain swr1, hits give low values 0.987 | locus YDR335W, strain msn5, hits give low values 0.999 | locus YDR388W, hits give low values 0.993 | locus YDR392W, strain spt3, hits give low values 1.04 | locus YDR502C, strain sam2, hits give low values 1.02 | locus YEL003W, strain gim4, hits give low values 1 | locus YEL037C, strain rad23, hits give low values 0.972 | locus YEL061C, strain CIN8 (second series), hits give low values 1.01 | locus YEL061C, strain CIN8, hits give low values 1.01 | locus YER015W, strain faa2, hits give low values 1 | locus YER016W, strain bim1, hits give low values 0.994 | locus YER110C, hits give low values 0.984 | locus YER111C, strain swi4, hits give low values 0.999 | locus YER155C, strain BEM2 (second series), hits give low values 0.99 | locus YER155C, strain BEM2, hits give low values 1 | locus YER167W, strain BCK2, hits give low values 1.01 | locus YFR010W, strain ubp6, hits give low values 1 | locus YGL078C, strain dbp3, hits give low values 1 | locus YGL086W, strain mad1, hits give low values 1 | locus YGL167C, strain pmr1, hits give low values 1 | locus YGL173C, strain kem1, hits give low values 0.985 | locus YGL227W, strain vid30, hits give low values 1.01 | locus YGL240W, strain doc1, hits give low values 1.02 | locus YGL248W, strain PDE1, hits give low values 1 | locus YGL253W, strain hxk2, hits give low values 1.01 | locus YGR135W, strain pre9, hits give low values 1 | locus YGR252W, strain gcn5, hits give low values 1.13 | locus YHR013C, strain ard1, hits give low values 0.998 | locus YHR027C, strain rpn1, hits give low values 1 | locus YHR030C, strain SLT2, hits give low values 1.01 and 0.969 | locus YHR079C, strain IRE1 (second series), hits give low values 0.96 | locus YHR079C, strain IRE1, hits give low values 0.971 | locus YHR094C, strain hxt1, hits give low values 0.981 | locus YHR129C, strain ARP1, hits give low values 1 | locus YHR142W, strain chs7, hits give low values 1.02 | locus YHR200W, strain rpn10, hits give low values 1.01 | locus YIL066C, strain RNR3, hits give low values 0.992 | locus YIL073C, strain SPO22, hits give low values 1.06 | locus YIL125W, strain kgd1, hits give low values 1.01 | locus YIR030C, strain dcg1, hits give low values 0.991 | locus YJL092W, strain hpr5, hits give low values 1 | locus YJL095W, strain BCK1 (second series), hits give low values 0.988 | locus YJL095W, strain BCK1, hits give low values 1.02 and 0.974 | locus YJL115W, strain asf1, hits give low values 1.01 | locus YJL129C, strain trk1, hits give low values 0.997 | locus YJL134W, strain LCB3, hits give low values 1.01 | locus YJL154C, strain vps35, hits give low values 1.01 | locus YJL164C, strain tpk1, hits give low values 1.01 | locus YJL166W, strain qcr8, hits give low values 1 | locus YJL168C, strain set2, hits give low values 0.988 | locus YJL187C, strain SWE1 (second series), hits give low values 1.01 | locus YJL187C, strain SWE1, hits give low values 1 | locus YJR043C, strain POL32, hits give low values 1.03 | locus YJR066W, strain TOR1, hits give low values 0.925 | locus YJR075W, strain HOC1, hits give low values 1.01
